Bioassay records as filed in PubChem BioAssay.
Shown are actives, neighbours in structure and some others; about 7.6% of the full set was active somewhere.
KB-3-1 tox: qHTS assay for MDR1-selective chemotherapeutics: Primary screen using the parental adenocarcinoma cell KB-3-1; Potency, µM (series often up to 46.1 µM), actives largely listed as cytotoxic; hit rate 1.4% among 400,000; KB-3-1 viability, CellTiter-Glo ATP luminescence, 72 h; further: potency means the concentration at half of the fitted maximal effect; on the % scale 0 is the no-effect control and ±100 the full control effect; nearly all actives have a fitted effect of over 60% in size
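Cytotoxicity measured as CellTiter-Glo luminescence after 72 h at 37 C. Compound titrations were pinned onto drug-naive KB-3-1 parental adenocarcinoma cells grown in DMEM with 10% FBS, and normalized data fitted to concentration-response curves.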
KCNH2 3.1 inh: qHTS for Inhibitors of KCHN2 3.1: Mutant qHTS. Potassium voltage-gated channel subfamily H member 2, brain isoform KCNH2 3.1 (human). hit rate 0.95% among 340,000. U2OS KCNH2 3.1, thallium flux FluxOr; active compounds read low. activity change, % (tested at about 1.8 µM);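 active means maximum activity change below -70%; inconclusive means maximum activity change from -70% to -50%; inactive means maximum activity change above -50%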;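 further: thallium influx rate constant from kinetic fluorescence after stimulation buffer; on the % scale 0 is the no-effect control and ±100 the full control effect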
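Thallium flux via FluxOr fluorescence (Red40 quencher, 45 min loading) in U2OS cells virally expressing the KCNH2 3.1 isoform (1.77 x 10^8 /mL virus, overnight at 37 C). Rate constants from 2-min kinetic reads post-stimulation, normalised to positive and negative controls.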
SW480 rerep: A quantitative high throughput screen for small molecules that induce DNA re-replication in SW480 colon adenocarcinoma cells. SW480 DNA re-replication, Hoechst DNA content imaging, 48 h. Potency, µM (doses to about 46.1 µM), without a hit: at the highest dose re-replication activation, actives largely listed as activators. hit rate 1.8% among 340,000. AID 624297, 2012; further: potency means the concentration at half of the fitted maximal effect; % of control where 0% means no effect; nearly all actives have a fitted effect of over 55% in size
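DNA re-replication was detected as more nuclei of elevated Hoechst intensity after 48 hr exposure to compound (23 nL pinned per well of 250 cells).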
KCNH2 WT inh: qHTS for Inhibitors of KCHN2 3.1: Wildtype qHTS; hit rate 0.37% among 340,000; activity change, % at 1.84 µM; U2OS, BacMam KCNH2, thallium flux FluxOr; active compounds read low; Voltage-gated inwardly rectifying potassium channel KCNH2 (Homo sapiens), Q12809;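 active means maximum activity change below -70%; inconclusive means maximum activity change between -70% and -50%; inactive means maximum activity change above -50%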; further: on the % scale 0 is the no-effect control and ±100 the full control effect
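U2OS cells were transduced with wild-type KCNH2 virus (2.03 x 10^8 / mL) for 4 h at room temperature, then cultured overnight at 37 C. Thallium flux was read with FluxOr dye. Rate constants were normalized to DMSO controls.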
MCF10A rerep: A quantitative high throughput screen for small molecules that induce DNA re-replication in MCF 10a normal breast cells | MCF 10A DNA re-replication, Hoechst nuclear intensity, 48 h | Potency, µM (series often up to 46.1 µM), without a hit: at the top dose activity, positive = re-replication, usual class: activators | AID 624296, 2012 | hit rate 2.9% among 350,000; further: potency means the concentration at half of the fitted maximal effect; % of control where 0% means no effect; nearly all actives have a fitted effect of over 50% in size
KB-V1 MDR tox: qHTS assay for MDR1-selective chemotherapeutics: Primary screen using the drug-selected MDR subline cells KB-V1 | KB-V1 MDR cells viability, CellTiter-Glo, 72 h | AID 1347076, 2019 | hit rate 3.4% among 400,000 | Potency, µM (series often up to 46.1 µM), most hits filed as cytotoxic; further: potency means the concentration at half of the fitted maximal effect; on the % scale 0 is the no-effect control and ±100 the full control effect; nearly all actives have a fitted effect of over 60% in size
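Drug-selected KB-V1 cells, grown in DMEM lacking phenol red with 10% FBS, receive compound titrations; after three days at 37 degrees C, surviving cell ATP is quantified by CellTiter-Glo luminescence and responses normalized and curve-fitted.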
An asterisk follows results filed as active; i = inactive; ? = inconclusive; nt = no result given; ! = not active in a repeat; [ ] = dose if it differs, or a comment. Unless noted, the call rests on the fitted dose curve; in most records, active means well fitted curve in the direction sought with a large enough effect; inconclusive means small, poorly fitted or top-dose-only effect, or another doubt; inactive means no such curve, though single readings can be large; an effect the other way counts as inactive or inconclusive.

SMILES	KB-3-1 tox	KCNH2 3.1 inh	SW480 rerep	KCNH2 WT inh	MCF10A rerep	KB-V1 MDR tox
O=[N+]([O-])c1ccc(N2CC2)c([N+](=O)[O-])c1	?	-24	-9%	-3	-36%	?
CCOC(=O)[C@]12Cc3cc(OC)ccc3[C@H]1N(Cc1ccccc1)C(=O)c1cc(OC)ccc12	?	nt	nt	nt	nt	i
CCCNc1oc(-c2cccc3ccccc23)nc1C#N	i	17	-7%	-1	?	i
O=C1CC23c4ccccc4N4C(=O)CC5OCC=C6CN1C2CC6C5C43 (stereo not given)	i	nt	0%	16	1%	15µM*
O=C(OCc1c(-c2ccccc2)ncc2ccccc12)c1ccc(C(F)(F)F)cc1	i	9	3%	-5	-20%	i
COC(=O)C1=C(c2ccc3ccccc3c2)C[C@@H]2CC[C@H]1N2C	i	8	-5%	6	11%	i
O=C(Nc1ccc(Br)cc1)c1cc(Br)cc(Br)c1O	nt	nt	-3%	nt	?	nt
CC(=O)[C@H]1CC[C@H]2[C@@H]3CC[C@H]4C[C@](C)(O)CC[C@]4(C)[C@H]3CC[C@]12C	nt	nt	0%	nt	-2%	nt
COc1ccc(C(=O)c2c(C)n(CCN3CCOCC3)c3ccccc23)cc1	nt	nt	?	nt	13%	nt
CCOC(=O)[C@]12Cc3cc(C)ccc3[C@H]1N(C)C(=O)c1ccccc12	i	nt	nt	nt	nt	i
O=C1CN(O)C(c2ccccc2Cl)=c2cc(Br)ccc2=N1	i	-8	-1%	nt	23µM*	i
COC(=O)C1=C(c2ccc(Cl)c(C(F)(F)F)c2)C[C@@H]2CC[C@H]1N2C(=O)NCc1cc(C)oc1C(F)(F)F	?	-89*	11%	-11	41%	?
COc1ccc(/C=C/c2nc3ccccc3c(=O)n2-c2ccc(C)cc2)cc1O	i	nt	nt	nt	nt	i
C=C1C(=O)OC2CC3(C)OC3CCC(C)=CC(OC(C)=O)C12 (stereo not given)	?	nt	4%	3	5.2µM*	i
CCC(=O)O[C@H]1CC[C@H]2[C@@H]3CCC4=CC(=O)CC[C@]4(C)[C@H]3CC[C@]12C	i	-13	-81%	-10	?	?
Nc1c2c(nc3sc4c(c13)CCCCC4)CCCC2	29µM*	2	-2%	19	?	?
C=CCCC[C@@H]1OC(=O)CNC(=O)C([C@@H](C)CC)NC(=O)[C@@H]2CCCN2C(=O)C([C@@H](C)CC)OC(=O)[C@H](Cc2ccccc2)N(C)C(=O)[C@H](C(C)C)NC(=O)C1(C)C (stereo not given in full)	?	nt	nt	nt	nt	i
O=C(CCCN1CCC(n2c(=O)[nH]c3ccccc32)CC1)c1ccc(F)cc1	i	-71*	3%	-11	6%	?
O=C(CCn1c(=O)oc2ccccc21)N1CCN(c2ccccc2Cl)CC1	6.5µM*	6	?	-9	9.2µM*	4.1µM*
O=C(CCC1CCCC1)c1c(O)c2ccccc2oc1=O	?	-25	-8%	-2	18µM*	i
CCCC12CN3CC(C)(CN(C1)C3c1ccccn1)C2=O (stereo not given)	i	nt	nt	nt	nt	i
COc1ccc(F)cc1CN1CCN(C(=O)CCC(=O)Nc2nnc(CC(C)C)s2)CC1	i	-9	?	1	18µM*	i
OCCN1CCN(CCCN2c3ccccc3Sc3ccc(C(F)(F)F)cc32)CC1	i	-6	?	7	23µM*!	?
Oc1cc(Cl)c(Cl)c(Cl)c1Cl	i	2	-3%	8	15µM*	i
Cc1[nH]c(=O)[nH]c(=O)c1/C=C/C(=O)OCC(C)C	i	12	?	-1	-5%	?
SMILES	KB-3-1 tox	KCNH2 3.1 inh	SW480 rerep	KCNH2 WT inh	MCF10A rerep	KB-V1 MDR tox
O=C(/C=C/c1ccc(F)cc1)NNC(=O)CCN1CCN(Cc2ccccc2)CC1	?	-105*	?	21	10µM*	i
Cc1c(C)c2c(OCC(=O)N[C@@H](C)C(=O)O)cc3c(c2oc1=O)CCC(C)(C)O3	i	3	-2%	-14	-21%	i
CC(C)C(=O)c1cn(Cc2ccc(C#N)cc2)c2ccccc12	?	25	15%	-9	23%	i
Nc1nc(F)nc2c1ncn2[C@@H]1O[C@H](CO)[C@@H](O)[C@@H]1O	0.65µM*	-5	11%	-6	-4%	0.65µM*
O=C(CCC1CCCN(Cc2cccc3c2OCO3)C1)NCc1ccc(F)c(F)c1 (stereo not given)	i	8	-76%	31	-13%	i
O=c1[nH]c(CN2CC=C(c3ccccc3)CC2)nc2cc(C(F)(F)F)ccc12	i	18	1%	24	15µM*	?
COC(=O)c1ccc(N2C(=O)CC(N3CCC(n4c(=O)[nH]c5ccccc54)CC3)C2=O)cc1 (stereo not given)	i	0	6%	3	-8%	i
COc1cccc(C2SCC(=O)Nc3c2c(C)nn3-c2ccc(C)c(Cl)c2)c1OC (stereo not given)	i	nt	nt	nt	nt	i
Cc1nn(Cc2ccccc2Cl)c(Cl)c1C(=O)OCC(=O)NC(=O)NC1CCCCC1	i	4	-11%	-2	?	16µM*
CC(C)CCCn1c(O)c(/C=C2/C=CC=N2)c(=O)[nH]c1=O	16µM*	8	13µM*	6	18µM*	?
Cc1cccc(CN2CCCC(C(=O)c3ccc(C(F)(F)F)cc3)C2)n1 (stereo not given)	i	nt	1%	24	-4%	i
O=C(Cc1ccc(N(CCCl)CCCl)cc1)NC(Cc1ccc(Cl)cc1)C(=O)O (stereo not given)	i	7	1%	4	-6%	i
